More than one record can exist for a structure, and the calls need not agree. The source made the active and inactive calls. The calls were made as follows: active = hit-call score of the fitted dose curve at least 0.9, where 1 is the maximum; inactive = score below 0.9.

Read-out in the assay: X-box binding protein 1 (XBP1), XBP1 (gene 7494)
Briefly: LTEA_HepaRG_XBP1: Life Technologies and Expression Analysis (LTEA) Assay for X-box binding protein 1 (XBP1) using HepaRG (AID 2283540). Particulars: mRNA level, 48 h; actives raise or lower the signal. The method, then:
LTEA_HepaRG is a cell based, multiplexed-readout assay that uses HepaRG, a human liver cell line, with measurements taken at 48 hours after chemical dosing on a 96-well plate.LTEA_HepaRG_XBP1 is one of 102 assay component(s) measured in the LTEA HepaRG cell culture assay. It is a marker of Diseases associated with XBP1 including Major Affective Disorder 7 and Bipolar Disorder.Data from the assay component LTEA_HepaRG_XBP1 was analyzed into 1 endpoint. This assay endpoint, LTEA_HepaRG_XBP1, was analyzed with bidirectional fitting relative to DMSO as the negative control and baseline of activity. Using a type of inducible reporter, measures of mRNA induction for gain or loss-of-signal activity can be used to understand regulation of transcription factor activity. To generalize the intended target to other relatable targets, this assay endpoint is annotated to the dna binding intended target family, where the subfamily is basic leucine zipper.
A total of 1060 chemcials from the ToxCast library were tested in eight-point concentration-response experiments. Cell culture and cytotoxicity assays were conducted at Thermo Fisher Scientific's Custom Services facility (Madison, WI). A single lot of human HepaRG cells (Thermo Fisher Scientific, Frederick, MD) was used for the cell culture experiments. 96-well format collagen type I coated plates of human HepaRG cells were prepared using established methods. Briefly, cryopreserved HepaRG cells were thawed, plated at a density of approximately 100,000 cells/well in HepaRG Thaw, Plate, and General Purpose media (HPRG770, Thermo Fisher Scientific), and incubated for 48 hours. 0.5% DMSO was selected as vehicle control to balance the requisite need of DMSO in HepaRG cultures to maintain differentiation (for example, baseline metabolism, proportions of hepatocytes vs. cholangiocytes), while enabling further hepatic receptor pathway activation (for example, PXR and CAR) in response to chemical exposure. 48 hours after plating, the culture medium was replaced with HepaRG Serum-Free Incudtion Media. Cells were exposed to each test chemical in duplicate and maintained in CO2 incubators for another 48 hours. Chemical plates were thawed to room temperature and 200x concentrations of treatment groups were prepared. 8-point conentration-reponse curves were made with the highest exposure at 100 uM, followed by half-log dilutions, all in 0.5% DMSO. Each test plate contained variouse controls, induction positive controls (1mM phenobarbital), cytotoxicity positive controls ([…] aflatoxin B1), vehicle controls (0.5% DMSO), and total lysis controls (0.5% DMSO). Cell morphology images were taken using an Essen IncuCyte FLR automated microscope, with six 96-well plates imaged in about 24 minutes. Images were captured and exported and JPEG files. Spent culture media was transfered to black-well plates for the LDH assay, and remaining media was sorted at -80 C for later use. Cells were treated with RLT buffer and frozen until shipped for gene expression analysis. Total RNA was isolated from the cell suspension in 75 uL of Buffer RLT (Qiagen, Germantown, MD 20874) by Quintiles/Expression Analysis (Durham, NC) using a custom isolation procedure. Total RNA from each plate well was transferred to a preamplification plate. Fluidigm's 96.96 Dynamic ArrayTM (Fluidigm, Amsterdam, the Netherlands) technology was used for gene expression analyses by quantitative reverse transcription polymerase chain reaction (qRT-PCR, performed by Quintiles/Expression Analysis, Durham, NC)89. Standard TaqManTM Assays (Applied Biosystems/ThermoFisher Scientific, Foster City, CA) were used to assess the expression of 93 genes selected based on their selectivity and sensitivity to important hepatic receptors known to be modulated by environmental chemicals; importance in human hepatocyte functionality; and hepatotoxicity. […]
For the compound `Oc1ccc(Cl)cc1Cc1ccccc1`, the outcome was inactive. `CCC(C)(C)C(=O)OC1=C(c2ccc(Cl)cc2Cl)C(=O)OC12CCCCC2`: the result was inactive. Turning to `CNC(=O)/C=C(\C)OP(=O)(OC)OC`, the outcome was inactive. On the same count and under the same terms, the same measure for `COc1nn(CSP(=S)(OC)OC)c(=O)s1`: “inactive”. On to `CC(C)(C)C(O)C(Oc1ccc(Cl)cc1)n1cncn1` (stereo not given), for which the call was inactive. Still for that read-out and setting: next, `CNC(=O)Oc1ccccc1OC(C)C`: “inactive”. Regarding `CCOCN(C(=O)CCl)c1c(C)cccc1CC`, the call was inactive. Still for that read-out and setting: the same measure for `CCN(CC)C(=O)SCc1ccc(Cl)cc1`: “inactive”; for `CC1(c2ccc(Oc3ccccc3)cc2)OC(=O)N(Nc2ccccc2)C1=O` (stereo not given): “inactive”; for `C[C@H]1[C@H](c2ccc(Cl)cc2)SC(=O)N1C(=O)NC1CCCCC1`: “inactive”. In the case of `CCOC1Oc2ccc(OS(C)(=O)=O)cc2C1(C)C` (stereo not given), the outcome was inactive. Still for that read-out and setting: the same measure for `O=S(=O)(O)C(F)(F)C(F)(F)C(F)(F)C(F)(F)C(F)(F)C(F)(F)C(F)(F)C(F)(F)F`: “inactive”. As to `O=C(O)C(F)(F)C(F)(F)C(F)(F)C(F)(F)C(F)(F)C(F)(F)C(F)(F)F`, the result was inactive and the AC50 was 50 µM (active). Regarding `O=[N+]([O-])/N=C1\NCCN1Cc1ccc(Cl)nc1`, the half-maximal activity concentration (AC50) is 25.5 µM (active). On to `CNC(=O)CSP(=S)(OC)OC`, for which the compound was classed as inactive. `Clc1ccccc1-c1nnc(-c2ccccc2Cl)nn1`: the outcome was inactive. For the compound `OCCOc1ccccc1`, the compound was called inactive. On to `ClC1C(Cl)C(Cl)C(Cl)C(Cl)C1Cl` (stereo not given), for which the outcome was inactive. For `O=C1c2ccccc2C(=O)N1SC(Cl)(Cl)Cl`, the result was inactive.

With `O=S1OCC2C(CO1)C1(Cl)C(Cl)=C(Cl)C2(Cl)C1(Cl)Cl` (stereo not given), the result was inactive. For the compound `CC(C)(C)C(O)/C(=C\c1ccc(Cl)cc1Cl)n1cncn1` (stereo not given), the call was inactive. Turning to `O=C(Nc1ccccc1)Nc1cnns1`, the AC50 was 50 µM (active).

As to `CCCN(CCOc1c(Cl)cc(Cl)cc1Cl)C(=O)n1ccnc1`, the AC50 was 78.8 µM (active). With `CNC(=O)Oc1cccc(N=CN(C)C)c1`, the call was inactive.

For the compound `Oc1cc(Cl)ccc1Oc1ccc(Cl)cc1Cl`, the call was inactive.

As for `O=C(O)CCCOc1ccc(Cl)cc1Cl`, the call was inactive. With `Cc1[nH]c(=O)n(C(C)(C)C)c(=O)c1Cl`, the compound was classed as inactive. Take `COP(=S)(OC)Oc1ccc(SC)c(C)c1`: the call was inactive. Same read-out and setting: next, `CCC(C)(NC(=O)c1cc(Cl)c(C)c(Cl)c1)C(=O)CCl` (stereo not given): “inactive”. As to `N#Cc1c(Cl)c(Cl)c(Cl)c(C#N)c1Cl`, the AC50 is 82.3 µM (active). As for `CC(C)N(C(=O)COc1nnc(C(F)(F)F)s1)c1ccc(F)cc1`, the AC50 was 28.5 µM (active). With `CN1CSC(=S)N(C)C1`, the outcome was inactive. `O=C(NC(=O)c1c(F)cccc1F)Nc1ccc(OC(F)(F)C(F)OC(F)(F)F)c(Cl)c1` (stereo not given): the call was inactive. Take `CC[C@H](C)[C@H]1O[C@]2(C=C[C@@H]1C)C[C@@H]1C[C@@H](C/C=C(\C)[C@@H](O[C@H]3C[C@H](OC)[C@@H](O[C@H]4C[C@H](OC)[C@@H](O)[C@H](C)O4)[C@H](C)O3)[C@@H](C)/C=C/C=C3\CO[C@@H]4[C@H](O)C(C)=C[C@@H](C(=O)O1)[C@]34O)O2` (tested in a mixture with another compound): the compound was called inactive. Consider `CCCN(CCC)c1c([N+](=O)[O-])cc(C(F)(F)F)cc1[N+](=O)[O-]`, for which the compound was classed as inactive. Turning to `CCc1ccc(C(=O)NN(C(=O)c2cc(C)cc(C)c2)C(C)(C)C)cc1`, the outcome was inactive. `COP(=O)(OC)OC=C(Cl)Cl`: the outcome was inactive. Regarding `C#CCN1C(=O)COc2cc(F)c(N3C(=O)C4=C(CCCC4)C3=O)cc21`, the compound was classed as inactive. Regarding `O=[N+]([O-])c1c(Cl)c(Cl)c(Cl)c(Cl)c1Cl`, the result was inactive.

(Values after PubChem BioAssay (EPA / NIEHS).)
